Experimental data taken from the supplement of paper PMC10681739.

Experiments:
ETS1 [1] = target: T1, ETS1 (UniProt P14921); assay: ETS1 binding intensity (PBM fluorescence), ETS1 alone (arbitrary fluorescence units); higher = stronger binding; conditions: ETS1 concentration 1 nM; RUNX1 concentration 0 nM
T1 sequence: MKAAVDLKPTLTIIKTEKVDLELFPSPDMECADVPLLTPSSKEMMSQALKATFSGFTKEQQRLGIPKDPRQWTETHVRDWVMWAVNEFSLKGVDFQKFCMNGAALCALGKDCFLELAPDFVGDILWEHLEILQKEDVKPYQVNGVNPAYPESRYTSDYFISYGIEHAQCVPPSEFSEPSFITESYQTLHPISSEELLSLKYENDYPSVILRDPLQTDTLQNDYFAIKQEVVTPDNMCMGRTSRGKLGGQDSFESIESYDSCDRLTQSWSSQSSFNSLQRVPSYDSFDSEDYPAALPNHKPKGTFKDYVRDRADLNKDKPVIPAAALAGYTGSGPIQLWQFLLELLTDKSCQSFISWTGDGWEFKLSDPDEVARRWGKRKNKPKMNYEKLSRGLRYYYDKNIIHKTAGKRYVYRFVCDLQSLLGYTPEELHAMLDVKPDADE

RUNX1 [2] = target: RUNX1 (UniProt Q01196); assay: RUNX1 binding intensity (PBM fluorescence), RUNX1 alone (arbitrary fluorescence units); higher = stronger binding; conditions: RUNX1 concentration 2 nM; ETS1 concentration 0 nM
Method: (§1)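 Cooperative gcPBM on 36-bp genomic probes with neighbouring ETS1 and RUNX1 sites. Recombinant human RUNX1 (2 nM) was incubated alone or with ETS1 (25 nM) and detected with anti-RUNX1 antibody plus Alexa488 secondary. Values are medians over 4 replicate spots; the RUNX1+ETS1 data were normalised to the RUNX1-only data. The probes sit in constant array flanks that are not printed.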

ETS1 [3] = target: T1, ETS1; assay: ETS1 binding intensity (PBM fluorescence) in presence of RUNX1, normalised to ETS1-only experiment (arbitrary fluorescence units); higher = stronger binding; conditions: ETS1 concentration 1 nM; RUNX1 concentration 25 nM
RUNX1 [4] = target: RUNX1 (UniProt Q01196); assay: RUNX1 binding intensity (PBM fluorescence) in presence of ETS1, normalised to RUNX1-only experiment (arbitrary fluorescence units); higher = stronger binding; conditions: RUNX1 concentration 2 nM; ETS1 concentration 25 nM
Method: as §1
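Wherever RUNX1 binding intensity (PBM fluorescence) in presence of ETS1, normalised to RUNX1-only experiment is given: Full-length recombinant human ETS1 or RUNX1 bound to double-stranded 36-bp genomic probes on microarrays, detected by protein-specific primary antibody and Alexa488 secondary, spot fluorescence as median of four replicate spots.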
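Wherever RUNX1 binding intensity (PBM fluorescence), RUNX1 alone is given: Full-length recombinant human RUNX1 bound to double-stranded 36-bp genomic probes on a high-density microarray, scored as Alexa488 fluorescence per spot via anti-RUNX1 antibody, median of four replicate spots.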

Sequence of RUNX1 (Q01196 whole entry): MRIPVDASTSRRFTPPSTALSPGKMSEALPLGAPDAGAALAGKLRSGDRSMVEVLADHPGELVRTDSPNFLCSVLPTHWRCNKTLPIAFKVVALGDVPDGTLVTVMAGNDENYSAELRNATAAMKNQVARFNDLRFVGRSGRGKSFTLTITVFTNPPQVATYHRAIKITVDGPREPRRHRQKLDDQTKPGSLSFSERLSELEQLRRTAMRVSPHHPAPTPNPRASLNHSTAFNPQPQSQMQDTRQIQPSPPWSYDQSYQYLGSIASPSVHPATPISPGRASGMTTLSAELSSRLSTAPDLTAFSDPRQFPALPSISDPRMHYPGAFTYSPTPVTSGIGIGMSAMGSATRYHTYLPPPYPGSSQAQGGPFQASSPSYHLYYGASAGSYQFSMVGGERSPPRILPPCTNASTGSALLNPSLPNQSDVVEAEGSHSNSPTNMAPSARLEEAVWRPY

| Sequence | ETS1 binding intensity (ETS1 [1]) | RUNX1 binding intensity (RUNX1 [2]) | ETS1 binding intensity (ETS1 [3]) | RUNX1 binding intensity (RUNX1 [4]) |
| --- | --- | --- | --- | --- |
| CGCCCACCACTTCCTGCTGGCGGTCGGCAAGCGTTG | 1430 | 1020 | 2240 | 8670 |
| GCCGCCTCTTCCTGTGTTGCAAACCACAGGTCCACC | 1250 | 1570 | 2340 | 4540 |
| CTTTGCTGCAGGATGTTCTAACCACAAGCCCAGGAG | 1070 | 3030 | 6670 | 7310 |
| AGCTTGCTTCCTGTCCCCAAAACCCACAGCACACGG | 688 | 893 | 1120 | 2590 |
| ATGTACATAGATACAGGATGTGGGTTTGTTACAAAG | 7940 | 746 | 24400 | 3400 |
| GTTCTTATCCTGTGGCTCGTTTGTGGTTACTGACAT | 425 | 4330 | 741 | 4260 |
| GAGGCCGAAAGGAAGTTTGAGGTTAAGCACAAGATG | 975 | 792 | 1900 | 1060 |
| CCCCTTCCCGTTCTCCGAAAGTGCGCGGGTTGGAGC | 489 | 792 | 361 | 1230 |
| ACACTGGCCGGAAGGGGCGGGACCGCGAGTTAAGAG | 1280 | 791 | 2380 | 1320 |
| CCAAAATTGCCACGGAAACCACATCTTTCAGGCGAG | 486 | 1520 | 687 | 1620 |
| TCACCTCATCACAGGAAACCGCGAGCACCTCCTCCT | 2180 | 1610 | 5440 | 1770 |
| TGCTTTTCAGGTGCAGGAAGTGGTTTGCCTTTGCCC | 7810 | 788 | 11000 | 1200 |
| ATGGGTACAGGATTTCCTTTTGTGGTGATGAAAATG | 697 | 913 | 1030 | 1200 |
| GCCGATGAGGAAGTGAGGGCCAACCACACTGCTCAG | 544 | 878 | 673 | 749 |
